We go through four compounds from PubChem BioAssay AID651871 (Sanford-Burnham Center for Chemical Genomics, 2012).

Several values for one entry are separate records, joined by “and”; a condition that tells them apart may be missing. Equal entries are not always repeated.

In the test the test system is H9c2. The test is described as follows: cardiomyocyte survival under oxidative or metabolic stress – cell-based, panel, H9c2 and HL-1, ATP luminescence, set 2, SAR follow-up (AID 651871).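 Further: cells exposed to stressor for 2 h before ATP readout; reference of the scale not given here.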 The note with it: H9c2/HL-1 cardiomyocytes, H2O2 oxidative stress; with H2O2, run 3, at 79 µM (top of the series).
With `COc1ccc2nc(-c3cc(OC)c(OC)c(OC)c3)cc(C(=O)NCC(=O)Nc3ccc(C(C)=O)cc3)c2c1`, the activity (protection/inhibition) is 91.8% and 76.1%.

For `CCOC(=O)c1cccc(NC(=O)CNC(=O)c2cc(-c3cc(OC)c(OC)c(OC)c3)nc3ccccc23)c1`, the activity (protection/inhibition) was found to be 99%.

Regarding `COc1ccc2c(c1OC)C(=O)N1c3ccccc3C(=O)N(Cc3cccc(Cl)c3Cl)C21` (centres undefined), the activity (protection/inhibition) was 77.5% and 104% and 43.3%.

Take `COc1cc(-c2cc(C(=O)Nc3cccc(C(=O)NCc4ccccc4)c3)c3ccccc3n2)cc(OC)c1OC`: the activity (protection/inhibition) turned out to be 95.7%.
